Screens as filed in PubChem.
This is one part of a sample in which hits are shown more often than they occur.
CHX counter = Cycloheximide Counterscreen for Small Molecule Inhibitors of Shiga Toxin | cell reporter, cycloheximide protein synthesis inhibition counterscreen | max response, % | 300,000 tested, 12% active | AID 2314, 2010; in the data active = max response mostly above about 13%, no sharp cut-off; inactive = mostly below about 14%; also: read at 38.3 µM for the half of the compounds with a filed dose; 0% is about no effect
LmPK inhibitor = qHTS Assay for Inhibitors of Leishmania Mexicana Pyruvate Kinase (LmPK); Q27686; purified LmPK, Kinase-Glo ATP luminescence, 1 h; Potency, µM (doses to about 57.5 µM), for inactives: at the top dose activity change, negative = inhibition, usual class: inhibitors; 290,000 tested, 0.37% active; AID 1721, 2009; also: potency is read from the fitted curve at half-maximal effect; % is scaled to controls: 0 for no effect and ±100 for the full control effect
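Kinase-Glo luminescence read after 1 h RT reaction of 0.1 nM LmPK with 0.5 mM PEP and 0.1 mM ADP. Activity scaled between uninhibited and enzyme-free controls.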
Giardia FBPA inh = qHTS Assay for Inhibitors of Fructose-1,6-bisphosphate Aldolase from Giardia Lamblia; 290,000 tested, 0.71% active; purified Giardia FBPA; A8B2U2; Potency, µM (titrated, usually from 59.6 µM), without a hit: top-dose activity, negative = inhibition, most hits filed as inhibitors; also: potency is read from the fitted curve at half-maximal effect; % is scaled to controls: 0 for no effect and ±100 for the full control effect; nearly all actives have a fitted effect of over 55% in size
Target sequence (A8B2U2 whole entry, looked up): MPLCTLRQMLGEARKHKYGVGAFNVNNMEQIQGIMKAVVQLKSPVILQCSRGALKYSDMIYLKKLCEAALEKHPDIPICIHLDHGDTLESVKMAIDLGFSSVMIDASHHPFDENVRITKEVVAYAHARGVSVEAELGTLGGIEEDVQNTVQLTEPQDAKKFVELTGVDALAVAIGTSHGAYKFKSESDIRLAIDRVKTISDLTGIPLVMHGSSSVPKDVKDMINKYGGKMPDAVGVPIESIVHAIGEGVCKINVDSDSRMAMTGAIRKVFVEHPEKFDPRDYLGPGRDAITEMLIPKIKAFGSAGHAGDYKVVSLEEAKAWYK
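Giardia FBPA (40 nM reagent) was preincubated 10 min at RT with compound (up to 57.5 uM final), then substrate plus GAPDH/TPI/NAD/arsenate coupling system with diaphorase/resazurin was added; resorufin fluorescence (525/598 nm) was read after 20 min.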
Tb PYK inh = qHTS of Trypanosoma Brucei Inhibitors; TbPYK enzyme, Kinase-Glo Plus ATP luminescence, 45 min; Potency, µM (top dose mostly 76.8 µM), without a hit: at the top dose activity, negative = inhibition, most hits filed as inhibitors; 410,000 tested, 0.12% active; also: potency is read from the fitted curve at half-maximal effect; % is scaled to controls: 0 for no effect and ±100 for the full control effect; nearly all actives have a fitted effect of over 50% in size
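T. brucei PYK with substrate was exposed to pin-transferred compounds across a concentration series, then started with 130 uM ADP (final). After 45 min at room temperature, Kinase-Glo Plus luminescence was read, normalized and curve-fitted.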
RE007 growth inh = qHTS Assay for Inhibitors of the HIV-1 protein Vpr; S. pombe RE007 Vpr strain, BacTiter-Glo ATP luminescence, 24 h; Potency, µM (top dose mostly 92.2 µM), without a hit: at the highest dose activity change, negative = less growth, most hits filed as inhibitors; 360,000 tested, 0.21% active; active = well fitted falling curve with a large enough effect; inconclusive = small, poorly fitted or top-dose-only effect; inactive = no such curve, though single readings can be large or run the other way; also: potency is read from the fitted curve at half-maximal effect; % is scaled to controls: 0 for no effect and ±100 for the full control effect; nearly all actives have a fitted effect of over 50% in size
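Fission yeast strain RE007, carrying one chromosomally integrated HIV-1 vpr copy, was seeded at OD 0.01 in PMG+AL medium with 23 nL pinned compound. After 24 h at 30 °C and 99% humidity, viability was read by BacTiter-Glo luminescence.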
Shiga inhibitor = A qHTS for Small Molecule Inhibitors of Shiga Toxin; Vero cells, Shiga toxin protein synthesis inhibition reporter; inhibition, % at 38.7 µM; 290,000 tested, 9.2% active; AID 2315, 2010; in the data active = inhibition mostly above about 28%, no sharp cut-off; inactive = mostly below about 43%; also: 0% is about no effect
Numbers without * were called inactive; ? = inconclusive; . = no result given; ! = not confirmed by another sample; [ ] = another dose, or the depositor's remark. Unless noted, calls follow the shape of the dose curve; as a rule, active = well fitted curve in the direction sought with a large enough effect; inconclusive = small, poorly fitted or top-dose-only effect, or another doubt; inactive = no such curve, though single readings can be large; an effect the other way counts as inactive or inconclusive.

SMILES | CHX counter | LmPK inhibitor | Giardia FBPA inh | Tb PYK inh | RE007 growth inh | Shiga inhibitor
O=C(Nc1nc2ccccc2[nH]1)c1cc(F)cc(F)c1 | 67.5* | -3.8% | 9.7% | 0.0% | 6.2% | 67.4*
O=C(NCC(c1cccs1)S(=O)(=O)c1cccs1)c1cccc(F)c1 (configuration not stated) | . | . | . | 0.3% | . | .
Cc1ccsc1C(=O)NN=C1CCCCCC1 | 51.4* | 1.7% | -7.0% | 2.1% | -6.6% | 95.7*
Cc1ccccc1/C=C1\OC(=O)c2ccccc21 | 20.4* | -6.5% | 1.0% | -2.3% | -1.7% | 40.3*
CC(=O)c1ccc(NC(=O)C(C)Sc2nnc3ccccn23)cc1 (configuration not stated) | . | . | . | -4.4% | 1.4% | .
COC(=O)c1ccc2nc(C)cc(Nc3ccc(N(C)C)cc3)c2c1 | -3.2 | 2.9% | -0.9% | -6.2% | -8.3% | -12.8
N#C/C(=C\c1ccc(OCCN2CCOCC2)cc1)C(=O)Nc1ccccc1 | 19.8* | -2.0% | -1.6% | -4.5% | -6.0% | 17.0
O=C(Nc1ccc2nsnc2c1)c1ccc2c(c1)OCO2 | 31.5* | -2.7% | -14.7% | -2.4% | -11.4% | 63.9*
Cc1c(Cl)cccc1-c1ccc(CNCCSc2nnnn2-c2ccccc2)o1 | . | . | . | -0.4% | . | .
O=C(CCn1cccn1)Nc1ccc2c(c1)OCO2 | 35.8* | -4.3% | -10.3% | -0.2% | -4.7% | 39.5*
CSc1ccccc1OCc1cc(C(=O)N2CCC(Oc3cccnc3)CC2)no1 | 41.9* | 3.2% | 5.9% | . | . | 95.4*
O=C(CCS(=O)(=O)c1ccccc1)Nc1nc(-c2ccccn2)cs1 | . | . | . | -0.5% | 8.7% | .
COc1ccc(-c2nn(-c3ccccc3)cc2/C=C/C(=O)O)cc1[N+](=O)[O-] | 13.2* | 8.5% | -20.6% | 0.2% | -23.1% | 41.2
COC(=O)c1ccc(OC(=O)/C=C/c2ccco2)cc1 | 26.5* | -11.3% | 3.6% | -5.1% | 0.5% | 36.2*
CCSc1nnc(NC(=O)NC2CCCCC2)s1 | 35.7* | 12.1% | 0.7% | -2.0% | -0.4% | 48.9*
O=C(COC(=O)c1ccccc1-c1ccccc1[N+](=O)[O-])c1ccccc1 | 22.3* | 10.4% | 0.8% | -2.4% | -1.4% | 20.0
O=C(c1cc(-c2cccs2)nc2ccccc12)N1CCN(S(=O)(=O)c2ccccc2)CC1 | -1.2 | -2.4% | -1.7% | -7.4% | -8.3% | 2.0
COc1cc(NC(=O)NC2Cc3ccccc3C2)cc(OC)c1 | 20.5* | -0.7% | -3.3% | 2.7% | 6.4% | 52.8*
COC(=O)CC1c2ccccc2C(Cc2ccc(OC)cc2)C(C)N1C(=O)OC (configuration not stated) | . | -1.2%[11.5 µM] | 4.3%[12.9 µM] | . | . | .
CC1(C)C[C@](C)(C(=O)c2ccccc2)C=C1c1ccccc1 | . | . | -0.1% | . | . | .
Cc1ccnc(NC(=O)CCC2COc3ccccc3O2)c1 (configuration not stated) | 13.0* | -6.5% | -0.1% | -7.6% | -14.8% | 17.3
COCCn1c(=O)c(-c2cccs2)nc2cnc(OCc3ccccc3)nc21 | . | . | 1.6% | 1.1% | . | .
C/C(=N\Nc1nc(C(C)(C)C)cs1)c1ccc(O)cc1 | 52.9* | -2.8% | ? | -5.4% | 6.7% | 120.7*
Cc1ccc(N/C=C2/Sc3ccccc3NC2=O)cc1 | 45.2* | -2.4% | 4.0% | -1.0% | 0.3% | 70.2*
FC(F)(F)c1cc(Oc2ccccc2Cl)nc(-c2ccccn2)n1 | 1.2 | 0.3% | 3.1% | 4.1% | 37.1% | -4.3
COc1ccc(C(=O)N2CCC3(CCCN(Cc4cc(C(F)(F)F)cc(C(F)(F)F)c4)C3)CC2)cc1 | . | . | -3.9% | 3.0% | . | .
COc1cccc(/C=N/Nc2ccc(S(=O)(=O)O)cc2)c1O | 1.1 | -28.1% | 2.2% | 2.6% | -8.2% | 6.7
CN1CCC(=O)N(CCSc2ccc(Br)cc2)CC1 | 20.8*! | -2.5% | 1.8% | 4.3% | 58.2% | 49.7*!
Clc1ccc(-c2csc(N3CCOCC3)n2)cc1 | 47.2* | 2.3% | -3.0% | -11.6% | -19.4% | 56.4*
